Test results reported in the supplement of paper PMC6555819.

Tests used:
Assay in all cases: PBM binding z-score (relative to random genomic background probes); higher = stronger binding; sequences stand for … in GC…GCGATTGACAGCGTAGAATGAAGG
[1] = system: FXR:RXRa (NR concentration 270 nM, RXRa partner concentration 90 nM)
Method in brief: (§1)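 Binding buffer was PBS pH 7.4 with 2% milk, 0.02% Triton X-100, 1 mM DTT, 0.2 mg/mL BSA and 0.4 mg/ml salmon testes DNA. In it, ligand-free nuclear receptor dimers were incubated 1 h on custom Agilent 4×180K protein-binding microarrays carrying double-stranded probes. Antibodies against each partner (one per run) detected binding, and z-scores were calculated against random background probes after regression normalization of scanned fluorescence.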

[2] = system: LXRa:RXRa (NR concentration 270 nM, RXRa partner concentration 90 nM)
Method in brief: as §1

[3] = system: LXRa homodimer (NR concentration 270 nM)
Method in brief: as §1

[4] = system: LXRb:RXRa (NR concentration 270 nM, RXRa partner concentration 90 nM)
Method in brief: as §1

[5] = system: LXRb homodimer (NR concentration 270 nM)
Method in brief: as §1

[6] = system: PPARa:RXRa (NR concentration 270 nM, RXRa partner concentration 90 nM)
Method in brief: as §1

[7] = system: PPARg:RXRa (NR concentration 180 nM, RXRa partner concentration 90 nM)
Method in brief: as §1

[8] = system: PPARg:RXRa 270nM:90nM, anti-RXR (NR concentration 270 nM, RXRa partner concentration 90 nM)
Method in brief: as §1

[9] = system: PPARg:RXRa 30nM:10nM, anti-RXR (NR concentration 30 nM, RXRa partner concentration 10 nM)
Method in brief: as §1

[10] = system: PPARg:RXRa 90nM:30nM, anti-RXR (NR concentration 90 nM, RXRa partner concentration 30 nM)
Method in brief: as §1

| Sequence | PBM binding z-score [1] | PBM binding z-score [2] | PBM binding z-score [3] | PBM binding z-score [4] | PBM binding z-score [5] | PBM binding z-score [6] | PBM binding z-score [7] | PBM binding z-score [8] | PBM binding z-score [9] | PBM binding z-score [10] |
| --- | --- | --- | --- | --- | --- | --- | --- | --- | --- | --- |
| CTCGAAAGGTCGGTTGAGGTGAGTAAACGGATAA | 2.7 | 1.73 | -0.0936 | 1.39 | -0.228 | 2.84 | 0.202 | 1.25 | 0.048 | 0.00835 |
| CCTAGCAGGCCAGGGTCACCCAAGCATTTCGCTT | 2.7 | 1.95 | -0.482 | 2.3 | -1.1 | 3.82 | 1.34 | 2.02 | -0.0989 | 1.43 |
| AATACAGGGTCACTAGGCCAGAGTGGGTACGAAT | 5.94 | 5.03 | 0.964 | 3.77 | 0.863 | 5.69 | 8.11 | 6.63 | 3.08 | 5.4 |
| CGAACTAGGTCACCAGGACGGTGAAGAGGTTGGA | 3.75 | 2.3 | -0.206 | 1.19 | -0.86 | 5.23 | 8.37 | 6.93 | 4.31 | 6.43 |
| TCTAGTTGGTCATGGAGGTCACACACGACGGGTA | 3.61 | 3.7 | 3.33 | 3.3 | 1.23 | 3.9 | 3.39 | 3.95 | 3.27 | 3.52 |
| ATATGTAGGTTACATCGGGGTCATTCAGGCTATG | 4.88 | 5.89 | 3.8 | 4.91 | 1.46 | 5.71 | 7.19 | 6.35 | 4.23 | 5.65 |
| CGTCAAAGTTCAACTAATGTAACGTAAAGCACGC | 7.05 | 6.09 | 4.93 | 4.21 | 2.34 | 4.77 | 4.72 | 5.26 | 2.95 | 4.56 |
| CAAACTAGGTCAAAGGTCAAAGTTGAGCCAACCA | 8.49 | 7.15 | 5.63 | 7.42 | 3.19 | 7.85 | 14 | 11.5 | 12.5 | 13.5 |
| TCTCGGAGGACACGAAGGTCAGCGCTTTCCAGAG | 1.84 | 1.77 | 0.379 | 1.68 | -0.754 | 2.31 | 0.453 | 2.02 | 2.12 | 1.93 |
| CCGACTGGGGCAAAGGTTACCACACTCAGTACGA | 1.86 | 1.89 | 0.137 | 2.27 | -0.702 | 5.83 | 10.7 | 8.79 | 8.43 | 9.24 |
| ATATGCAGGTTATCGGGTCATTCAGTTTGCGCAT | 3.37 | 3.44 | 1.57 | 3.03 | 0.832 | 4.13 | 4.45 | 4.25 | 1.56 | 3.42 |
| ATATGTAGGTTAGGGTCATGCAGAAAGTAGGGAA | 4.77 | 4.14 | 0.926 | 4.29 | 1.21 | 5.74 | 7.7 | 6.66 | 4.91 | 6.3 |
| ATATGTAGGTTTGGGTCATTCAGAAAGTAGGGAA | 1.74 | 1.71 | 0.946 | 2.49 | 1.68 | 3.1 | 2.34 | 2.64 | 1.4 | 2.29 |
| CGAGCTAGGTCACCAGGACAGTGAAGAGGTTGGA | 3.66 | 2.28 | -0.245 | 1.56 | -0.77 | 3.81 | 3.74 | 3.66 | 0.712 | 2.68 |
| ATATGTAGGTTAGGGTCACTCAGAAAGTAGGGAA | 4.33 | 3.26 | 0.67 | 3.89 | 1.47 | 5.51 | 7.42 | 6.49 | 3.96 | 6.11 |
| ATATGTAGGTTACATGCGGGTCATTCAGGCTATG | 2.21 | 4.55 | 0.959 | 2.66 | 0.785 | 4.22 | 5.9 | 5.3 | 2.6 | 4.65 |
| ATATGTAGGTTAGGTTCATTCAGAAAGTAGGGAA | 1.59 | 2.28 | 0.871 | 2.34 | 1.28 | 4.1 | 4.93 | 4.37 | 2.49 | 4.03 |
| CGAACTAGGTCACCAGGACAGTGAGGAGGTTGGA | 3.89 | 2.25 | 0.127 | 1.33 | -0.378 | 4.93 | 7.97 | 6.87 | 4.45 | 6.61 |
| GATACAGGGTCAACTAGAGGCCAGAGTATGGAAA | 7.52 | 5.21 | 0.703 | 4.77 | 0.877 | 6.2 | 6.7 | 5.69 | 2.72 | 4.61 |

| Sequence | PBM binding z-score [1] | PBM binding z-score [2] | PBM binding z-score [3] | PBM binding z-score [4] | PBM binding z-score [5] | PBM binding z-score [6] | PBM binding z-score [7] | PBM binding z-score [8] | PBM binding z-score [9] | PBM binding z-score [10] |
| --- | --- | --- | --- | --- | --- | --- | --- | --- | --- | --- |
| ATCGAATGGTCGTGAGGTGAGTATACAGAAAGGC | 0.132 | -0.131 | -0.134 | -0.373 | -0.124 | -0.301 | 0.654 | -0.486 | -0.0496 | -0.425 |
| ATATGTAGGTTAGGGTCATTCATAAAGTAGGGAA | 5.45 | 4.03 | 1.6 | 4.64 | 1.55 | 5.93 | 8.24 | 6.58 | 4.58 | 6.47 |
| CAAACTAGGTCACAGAGGGCAAAGTCCGTGCGTA | 5.08 | 4.6 | 2.26 | 3.61 | 0.517 | 5.45 | 8.81 | 7.31 | 5.42 | 7.28 |
| GATACAGGGTCAATGCCAGAGTACGCGTATTGAT | 6.02 | 3.64 | -0.0445 | 3.44 | -0.0572 | 5.2 | 4.79 | 4.33 | 1.52 | 2.95 |
| CAAACTAGGTCACAGAGGACAAAGTCCGTGCGTA | 4.82 | 3.84 | 1.45 | 2.96 | 0.637 | 5.52 | 9.51 | 7.79 | 5.58 | 7.51 |
| AATACAGGATCACTAGGCCAGAGTAGGTACGAAT | -0.102 | -0.204 | -0.28 | -0.407 | -0.237 | 0.128 | 1.19 | 0.718 | 0.264 | 0.869 |
| ACTAGTGGGTCAGCTGAGGTCACACACAATTCGG | 4.98 | 5.49 | 2.88 | 4.54 | 0.173 | 4.9 | 6.38 | 5.68 | 3.12 | 4.86 |
| ATATGCAGGTTAGGGTCATTCAGAAAGTAGGGAA | 4.84 | 4.25 | 0.906 | 4.2 | 0.909 | 5.12 | 4.09 | 4.1 | 1.99 | 3.4 |
| ATATGTAGGTTAAGGTCATTCAGAAAGTAGGGAA | 5.54 | 5.3 | 3.85 | 4.59 | 1.75 | 5.54 | 8.49 | 6.99 | 5.28 | 7.39 |
| GCTGCTAGGTCAACTGATGGTGAGCTAAAGCTCG | 4.47 | 2.63 | -0.169 | 1.71 | -0.179 | 3.57 | 2.57 | 3.02 | 0.564 | 2.06 |
| CGTCAAAGTTCAAGCTAACGTAACAGAAAGCAGC | 7.1 | 6.1 | 3.7 | 3.81 | 1.32 | 4.93 | 4.58 | 5.18 | 2.29 | 4.32 |
| ATCTCTAGGTAACAAGGTCAGTGAAAGAGAGGAC | 1.72 | 1.92 | 0.814 | 1.9 | 1.16 | 3.22 | 3.64 | 3.84 | 1.54 | 3 |
| ATATGTAGGTTAGAGTCATTCAGAAAGTAGGGAA | 0.573 | 1.04 | 0.277 | 1.02 | 0.605 | 2.75 | 4.27 | 4.03 | 1.69 | 3.08 |
| ATCGAATGGTCGAAGGTGAGTATACCCACCCGAA | -0.229 | -0.228 | -0.451 | -0.362 | -0.158 | 0.153 | 1.07 | 1.34 | 0.48 | 1.31 |
| CGAACTTGGTCAAAGGACAGTGAAAGGCGACGTA | -0.082 | -0.109 | -0.799 | -0.227 | -0.688 | 1.25 | 3.15 | 4.34 | 2.21 | 4.07 |
| CGAACTAGGCCACCAGGACAGTGAAGAGGTTGGA | -0.158 | -0.638 | -0.662 | -0.868 | -0.94 | 1.98 | 3.12 | 2.28 | 0.382 | 1.23 |
| CGAACTAGGTCACCAGGACAGTGACGAGGTTGGA | 4.27 | 2.44 | -0.221 | 1.53 | -0.75 | 5.17 | 8.62 | 6.98 | 4.41 | 6.34 |
| ATATGGAGGTTAGGGTCATTCAGAAAGTAGGGAA | 5.28 | 4.25 | 1.34 | 4.8 | 2.02 | 5.63 | 5.01 | 4.47 | 1.89 | 3.76 |
| CCGACTGGGGCAACGGTTACCATACTCAGTACGA | -0.245 | -0.501 | -0.164 | -0.317 | -1.33 | 1.25 | 3.08 | 4.07 | 2.04 | 3.93 |
